Drawing on ChEMBL document CHEMBL1961873, “Compounds: GSK PKIS; Assays: Nanosyn kinase panel” (2012), this text covers inhibition for six compounds.

Experiment [1] deals with Mitogen-activated protein kinase kinase kinase kinase 4 (Homo sapiens) (UniProt O95819). The note with it: at 1 µM.
In experiment [2] the target is Dual specificity mitogen-activated protein kinase kinase 1 (Homo sapiens) (UniProt Q02750). The note with it: at 0.1 µM.
Experiment [3] has the same target. The settings on record: at 1 µM.
Experiment [4] concerns the target Misshapen-like kinase 1 (Homo sapiens) (UniProt Q8N4C8). The note with it: at 0.1 µM.
Experiment [5] shares this target. The note with it: at 1 µM.
Experiment [6] deals with T1, Serine/threonine-protein kinase 4 (Homo sapiens) (UniProt Q13043).
T1 sequence (whole entry): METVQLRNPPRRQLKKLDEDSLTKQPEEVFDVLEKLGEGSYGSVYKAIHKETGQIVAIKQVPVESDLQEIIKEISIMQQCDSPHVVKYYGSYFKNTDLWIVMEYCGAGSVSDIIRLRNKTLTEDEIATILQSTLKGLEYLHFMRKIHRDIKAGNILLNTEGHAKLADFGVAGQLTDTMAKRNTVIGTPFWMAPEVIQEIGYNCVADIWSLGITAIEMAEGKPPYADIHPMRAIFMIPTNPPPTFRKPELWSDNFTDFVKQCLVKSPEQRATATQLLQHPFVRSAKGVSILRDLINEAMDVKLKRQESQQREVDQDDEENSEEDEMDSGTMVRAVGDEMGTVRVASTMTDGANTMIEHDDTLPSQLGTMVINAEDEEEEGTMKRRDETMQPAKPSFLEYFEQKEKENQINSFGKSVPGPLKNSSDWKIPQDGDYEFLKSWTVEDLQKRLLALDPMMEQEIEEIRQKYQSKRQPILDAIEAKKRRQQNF
The settings on record: at 0.1 µM.

Experiment [7] has as its target T1, Serine/threonine-protein kinase 4 (Homo sapiens). The settings on record: at 1 µM.
Experiment [8] addresses T2, Serine/threonine-protein kinase 3 (Homo sapiens) (UniProt Q13188).
T2 sequence (whole entry): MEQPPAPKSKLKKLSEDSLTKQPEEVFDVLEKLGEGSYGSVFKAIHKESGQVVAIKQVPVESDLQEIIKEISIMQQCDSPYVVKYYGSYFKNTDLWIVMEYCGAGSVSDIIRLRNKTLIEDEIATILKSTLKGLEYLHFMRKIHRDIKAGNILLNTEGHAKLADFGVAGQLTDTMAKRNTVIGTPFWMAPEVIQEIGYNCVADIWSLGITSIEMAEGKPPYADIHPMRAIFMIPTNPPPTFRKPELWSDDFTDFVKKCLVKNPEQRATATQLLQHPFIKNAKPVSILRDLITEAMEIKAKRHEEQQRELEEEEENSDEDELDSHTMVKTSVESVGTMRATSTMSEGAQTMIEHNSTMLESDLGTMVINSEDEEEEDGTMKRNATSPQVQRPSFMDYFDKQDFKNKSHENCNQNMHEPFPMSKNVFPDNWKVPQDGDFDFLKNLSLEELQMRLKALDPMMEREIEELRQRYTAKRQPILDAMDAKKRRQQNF
The note with it: at 0.1 µM.

Experiment [9] has as its target T2, Serine/threonine-protein kinase 3 (Homo sapiens). The settings on record: at 1 µM.
The target in experiment [10] is Serine/threonine-protein kinase 26 (Homo sapiens) (UniProt Q9P289). The settings on record: at 0.1 µM.
Sequence of Serine/threonine-protein kinase 26 (Homo sapiens) (Q9P289 2-416 limits assumed): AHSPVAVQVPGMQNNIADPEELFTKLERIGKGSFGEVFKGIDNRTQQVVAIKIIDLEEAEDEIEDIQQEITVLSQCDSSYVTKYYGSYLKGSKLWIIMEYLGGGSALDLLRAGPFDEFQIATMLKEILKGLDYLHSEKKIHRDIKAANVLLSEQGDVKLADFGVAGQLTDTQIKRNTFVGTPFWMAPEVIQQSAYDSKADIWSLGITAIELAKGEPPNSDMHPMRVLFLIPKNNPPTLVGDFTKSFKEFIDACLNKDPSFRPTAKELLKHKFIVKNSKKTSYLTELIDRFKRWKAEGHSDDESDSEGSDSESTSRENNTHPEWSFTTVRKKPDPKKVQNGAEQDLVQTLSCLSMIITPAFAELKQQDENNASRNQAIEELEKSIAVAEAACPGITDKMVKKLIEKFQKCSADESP
For experiment [11] the target is unchanged. The note with it: at 1 µM.
Experiment [12] has as its target Serine/threonine-protein kinase PAK 1 (Homo sapiens) (UniProt Q13153). The settings on record: at 0.1 µM.
Experiment [13] shares this target. The note with it: at 1 µM.
The target in experiment [14] is Serine/threonine-protein kinase PAK 2 (Homo sapiens) (UniProt Q13177). The note with it: at 0.1 µM.
Sequence of Serine/threonine-protein kinase PAK 2 (Homo sapiens) (Q13177 whole entry): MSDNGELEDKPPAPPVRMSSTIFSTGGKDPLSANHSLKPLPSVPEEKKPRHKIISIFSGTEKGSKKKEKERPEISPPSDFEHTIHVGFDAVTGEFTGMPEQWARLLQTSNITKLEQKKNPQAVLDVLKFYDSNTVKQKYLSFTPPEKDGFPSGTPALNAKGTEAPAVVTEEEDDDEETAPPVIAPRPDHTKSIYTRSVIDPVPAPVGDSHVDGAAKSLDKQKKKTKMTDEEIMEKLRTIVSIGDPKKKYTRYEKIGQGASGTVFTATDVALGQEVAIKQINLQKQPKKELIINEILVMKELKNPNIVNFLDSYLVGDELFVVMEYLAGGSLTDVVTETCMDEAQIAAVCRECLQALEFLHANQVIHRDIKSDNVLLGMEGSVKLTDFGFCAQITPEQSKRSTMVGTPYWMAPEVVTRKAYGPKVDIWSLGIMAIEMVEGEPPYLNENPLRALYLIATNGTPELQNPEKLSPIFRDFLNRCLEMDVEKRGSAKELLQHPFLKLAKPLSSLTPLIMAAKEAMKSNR
For experiment [15] the target is unchanged. The note with it: at 1 µM.
Experiment [16] deals with Serine/threonine-protein kinase PAK 3 (Homo sapiens) (UniProt O75914). The settings on record: at 0.1 µM.
Sequence of Serine/threonine-protein kinase PAK 3 (Homo sapiens) (O75914 whole entry, looked up): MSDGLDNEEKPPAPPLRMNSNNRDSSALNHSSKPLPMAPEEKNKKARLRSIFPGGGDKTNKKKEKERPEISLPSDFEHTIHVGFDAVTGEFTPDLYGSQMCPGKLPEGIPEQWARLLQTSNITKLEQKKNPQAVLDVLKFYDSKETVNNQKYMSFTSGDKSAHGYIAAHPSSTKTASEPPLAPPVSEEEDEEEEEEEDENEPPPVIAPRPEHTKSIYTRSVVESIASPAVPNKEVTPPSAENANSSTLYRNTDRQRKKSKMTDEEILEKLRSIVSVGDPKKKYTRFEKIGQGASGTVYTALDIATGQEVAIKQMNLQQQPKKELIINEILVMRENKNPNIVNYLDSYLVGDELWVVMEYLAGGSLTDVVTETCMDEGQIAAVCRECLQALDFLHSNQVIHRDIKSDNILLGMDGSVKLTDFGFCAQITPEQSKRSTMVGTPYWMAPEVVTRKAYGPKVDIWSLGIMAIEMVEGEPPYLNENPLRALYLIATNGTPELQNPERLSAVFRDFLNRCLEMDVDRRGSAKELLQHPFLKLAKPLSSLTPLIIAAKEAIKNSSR
Experiment [17] shares this target. The settings on record: at 1 µM.
Experiment [18] concerns the target Serine/threonine-protein kinase PAK 5 (Homo sapiens) (UniProt Q9P286). The note with it: at 0.1 µM.
The target is the same in experiment [19]. The note with it: at 1 µM.
Experiment [20] deals with Serine/threonine-protein kinase PAK 6 (Homo sapiens) (UniProt Q9NQU5). The settings on record: at 0.1 µM.
Sequence of Serine/threonine-protein kinase PAK 6 (Homo sapiens) (Q9NQU5 whole entry, looked up): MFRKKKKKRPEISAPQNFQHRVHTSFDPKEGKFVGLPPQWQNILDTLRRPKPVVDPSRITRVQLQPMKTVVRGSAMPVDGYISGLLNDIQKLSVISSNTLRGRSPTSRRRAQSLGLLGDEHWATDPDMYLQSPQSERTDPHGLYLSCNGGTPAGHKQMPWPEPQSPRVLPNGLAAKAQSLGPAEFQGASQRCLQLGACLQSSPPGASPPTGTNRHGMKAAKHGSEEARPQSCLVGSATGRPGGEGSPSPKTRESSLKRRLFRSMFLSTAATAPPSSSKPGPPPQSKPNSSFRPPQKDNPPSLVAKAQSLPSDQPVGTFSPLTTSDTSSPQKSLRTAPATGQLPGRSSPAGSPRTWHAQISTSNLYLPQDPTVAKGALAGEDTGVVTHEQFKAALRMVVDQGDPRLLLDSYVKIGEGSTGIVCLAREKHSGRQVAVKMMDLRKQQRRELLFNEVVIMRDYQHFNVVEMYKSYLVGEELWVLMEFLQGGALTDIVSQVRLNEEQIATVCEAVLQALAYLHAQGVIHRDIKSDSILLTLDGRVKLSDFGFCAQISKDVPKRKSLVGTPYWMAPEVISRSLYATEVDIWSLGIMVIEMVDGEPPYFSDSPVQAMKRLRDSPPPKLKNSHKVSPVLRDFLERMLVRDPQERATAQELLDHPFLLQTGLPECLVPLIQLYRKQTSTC

Sequence of Serine/threonine-protein kinase PAK 1 (Homo sapiens) (Q13153 whole entry): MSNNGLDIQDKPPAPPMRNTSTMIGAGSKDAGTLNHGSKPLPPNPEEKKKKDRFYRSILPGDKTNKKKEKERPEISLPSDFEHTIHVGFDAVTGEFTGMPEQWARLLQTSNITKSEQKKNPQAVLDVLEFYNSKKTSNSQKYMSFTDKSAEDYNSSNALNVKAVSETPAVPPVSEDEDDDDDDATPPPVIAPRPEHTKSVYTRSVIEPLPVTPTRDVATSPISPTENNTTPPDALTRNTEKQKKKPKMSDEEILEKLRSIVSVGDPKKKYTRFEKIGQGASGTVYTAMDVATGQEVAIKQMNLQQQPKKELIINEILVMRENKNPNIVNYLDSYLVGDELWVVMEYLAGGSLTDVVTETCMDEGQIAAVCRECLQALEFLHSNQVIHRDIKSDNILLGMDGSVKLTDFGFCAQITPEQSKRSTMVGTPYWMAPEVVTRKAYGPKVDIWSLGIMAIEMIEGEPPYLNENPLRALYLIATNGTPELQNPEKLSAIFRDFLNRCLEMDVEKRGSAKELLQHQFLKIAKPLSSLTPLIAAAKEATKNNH
Sequence of Misshapen-like kinase 1 (Homo sapiens) (Q8N4C8 whole entry, looked up): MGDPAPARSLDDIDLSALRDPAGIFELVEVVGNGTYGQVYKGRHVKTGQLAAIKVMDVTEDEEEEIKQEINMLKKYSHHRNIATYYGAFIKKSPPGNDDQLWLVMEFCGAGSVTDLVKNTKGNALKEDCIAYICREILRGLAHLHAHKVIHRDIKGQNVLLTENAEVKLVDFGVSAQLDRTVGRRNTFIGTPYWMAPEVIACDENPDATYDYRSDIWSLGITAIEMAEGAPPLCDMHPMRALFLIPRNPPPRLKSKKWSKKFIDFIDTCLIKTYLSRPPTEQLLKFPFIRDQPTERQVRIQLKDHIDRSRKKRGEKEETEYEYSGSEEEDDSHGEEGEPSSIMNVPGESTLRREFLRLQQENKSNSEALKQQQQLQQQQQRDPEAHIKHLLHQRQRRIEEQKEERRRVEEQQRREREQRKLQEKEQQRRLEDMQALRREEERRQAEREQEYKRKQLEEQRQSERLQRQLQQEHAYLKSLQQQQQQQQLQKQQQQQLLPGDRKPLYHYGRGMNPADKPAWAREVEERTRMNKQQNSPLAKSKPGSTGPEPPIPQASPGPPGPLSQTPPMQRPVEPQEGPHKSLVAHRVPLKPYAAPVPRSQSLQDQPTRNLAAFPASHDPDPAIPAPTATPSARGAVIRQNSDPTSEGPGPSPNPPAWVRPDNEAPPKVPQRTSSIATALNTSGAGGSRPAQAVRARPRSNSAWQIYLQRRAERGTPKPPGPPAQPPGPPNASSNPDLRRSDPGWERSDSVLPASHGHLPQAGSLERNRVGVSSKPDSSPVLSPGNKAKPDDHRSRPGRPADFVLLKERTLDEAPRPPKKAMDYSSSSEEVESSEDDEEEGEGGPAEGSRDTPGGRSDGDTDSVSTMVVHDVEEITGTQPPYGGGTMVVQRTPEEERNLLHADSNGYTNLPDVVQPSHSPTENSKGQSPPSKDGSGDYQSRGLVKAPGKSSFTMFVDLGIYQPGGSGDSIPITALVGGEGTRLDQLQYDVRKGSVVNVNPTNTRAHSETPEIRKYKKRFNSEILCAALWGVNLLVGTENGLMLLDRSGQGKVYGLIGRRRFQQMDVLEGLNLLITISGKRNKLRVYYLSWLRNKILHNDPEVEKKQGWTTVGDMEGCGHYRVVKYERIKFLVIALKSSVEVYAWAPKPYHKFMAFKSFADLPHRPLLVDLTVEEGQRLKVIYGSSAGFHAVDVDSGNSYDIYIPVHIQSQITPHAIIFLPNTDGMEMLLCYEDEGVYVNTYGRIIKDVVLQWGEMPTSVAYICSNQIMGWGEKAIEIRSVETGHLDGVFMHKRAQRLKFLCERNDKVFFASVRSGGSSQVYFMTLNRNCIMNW
Sequence of Serine/threonine-protein kinase PAK 5 (Homo sapiens) (Q9P286 whole entry, looked up): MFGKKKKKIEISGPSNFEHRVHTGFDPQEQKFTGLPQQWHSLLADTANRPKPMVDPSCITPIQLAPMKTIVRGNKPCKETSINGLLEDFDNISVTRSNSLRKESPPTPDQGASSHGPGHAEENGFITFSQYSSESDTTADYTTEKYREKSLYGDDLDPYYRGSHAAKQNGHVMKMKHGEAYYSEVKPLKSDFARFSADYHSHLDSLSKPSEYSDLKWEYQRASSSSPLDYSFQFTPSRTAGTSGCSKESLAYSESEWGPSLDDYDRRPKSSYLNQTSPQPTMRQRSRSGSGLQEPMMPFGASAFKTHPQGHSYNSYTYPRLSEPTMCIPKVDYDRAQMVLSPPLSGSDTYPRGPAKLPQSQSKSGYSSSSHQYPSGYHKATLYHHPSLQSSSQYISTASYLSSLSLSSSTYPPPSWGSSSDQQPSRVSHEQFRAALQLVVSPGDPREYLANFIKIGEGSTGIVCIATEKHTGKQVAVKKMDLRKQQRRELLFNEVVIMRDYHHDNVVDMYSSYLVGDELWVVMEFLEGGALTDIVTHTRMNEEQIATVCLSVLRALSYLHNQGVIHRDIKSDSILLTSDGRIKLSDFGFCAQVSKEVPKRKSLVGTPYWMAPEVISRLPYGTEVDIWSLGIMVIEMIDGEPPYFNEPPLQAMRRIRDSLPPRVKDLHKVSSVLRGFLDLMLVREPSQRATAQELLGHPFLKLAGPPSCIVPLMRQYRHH

As a reminder, the inhibition is the drop in the measured response relative to a control, in per cent. As to `COc1ccc(-c2oc3ncnc(N)c3c2-c2ccc(NC(=O)Nc3cc(C(F)(F)F)ccc3F)cc2)cc1`, the inhibition in experiment [1] was determined as 10.1%; in [2], 6.74%; in [3], 7.26%; in experiment [4], 6.56%; in [5], 6.71%; in [6] it was 12.5%. Also, the inhibition in experiment [7] is 19.3%; in experiment [8], 12.7%; in experiment [9], 18.3%; in [10], 0.51%; in experiment [11], 0.01%; in experiment [12], 6.65%. The inhibition in experiment [13] is 5.48%; in experiment [14], 3.2%; in [15], 3.66%; in experiment [16], 4.72%; in experiment [17] it was 4.39%; in experiment [18], 16.8%. Besides, the values for the inhibition in [19] and in experiment [20] were 0.17% and 2.23%, respectively.
In the case of `Cc1cccc2c1NC(=O)/C2=N\Nc1ccc(S(N)(=O)=O)cc1`, the inhibition amounted to 48.9% in [1]; 2.57% in experiment [2]; 1.95% in experiment [3]; 7.44% in experiment [4]; 34.6% in experiment [5]; 6.81% in experiment [6]. The inhibition in [7] was 24.4%; in [8], 7.49%; in [9] it was 15.2%; in [10], -2.65%; in [11], -4.46%; in experiment [12] it was 7.85%. In addition, the inhibition amounted to 5.96% in experiment [13]; 2.44% in experiment [14]; 1.43% in experiment [15]; 3.43% in [16]; 3.88% in experiment [17]; 11.2% in experiment [18]. Also, the inhibition was found to be 2.81% in [19] and 3.7% in experiment [20].
Consider `CN(C)CCOc1ccc(-c2nc(-c3ccncc3)c(-c3ccc4c(c3)CC/C4=N\O)[nH]2)cc1`, for which the inhibition was found to be 47.2% in experiment [1]; 4.37% in experiment [2]; 3.23% in [3]; 8.74% in [4]; 37.3% in [5]; 4.67% in experiment [6]. The inhibition in experiment [7] is 6.56%; in experiment [8] it was 4.63%; in [9], 4.58%; in [10], -1.19%; in [11] it was -0.6%; in [12], 4.61%. Also, the inhibition in experiment [13] came out at 9.24%; in experiment [14], 2.66%; in [15], 2.42%; in experiment [16], 3.85%; in experiment [17] it was 4.82%; in [18], 7.4%. The values for the inhibition in experiment [19] and in experiment [20] were 7.07% and -7.61%, respectively.
Turning to `Fc1ccc(-c2cc(-c3c[nH]nc3-c3ccccn3)ccn2)cc1`, the inhibition is 59.6% in experiment [1]; 5.25% in experiment [2]; 3.85% in experiment [3]; 10.7% in experiment [4]; 44.4% in experiment [5]; 4.5% in [6]. The inhibition in experiment [7] was 6.92%; in experiment [8] it was 6.43%; in experiment [9], 7.79%; in experiment [10], -0.73%; in experiment [11], 1.02%; in experiment [12], 6.01%. Besides, the inhibition in experiment [13] was 5.42%; in experiment [14], 1.23%; in experiment [15], 1.38%; in experiment [16], 4.08%; in experiment [17], 5.11%; in experiment [18], 6.2%. Besides, the inhibition in [19] was 2.37%; in experiment [20], -1.74%.
For `COc1ccc2[nH]c3c4[nH]c5ccc(OC)cc5c4c4c(c3c2c1)C(=O)NC4=O`, the inhibition stood at 88.4% in [1]; 4.86% in experiment [2]; 7.06% in experiment [3]; 81.3% in experiment [4]; 84.8% in experiment [5]; 13% in [6]. The inhibition in experiment [7] came to 42%; in experiment [8] it was 14.2%; in experiment [9] it was 42.4%; in experiment [10], 4.27%; in experiment [11], 14%; in [12], 5.41%. The inhibition was found to be 7.72% in experiment [13]; 1.43% in experiment [14]; 3.51% in [15]; 4% in experiment [16]; 5.61% in experiment [17]; 5.43% in experiment [18]. Besides, the inhibition in experiment [19] worked out at 4.46%; in experiment [20], 4.49%.
As to `Fc1ccc(-c2nn3ccccc3c2-c2ccncc2)cc1`, the inhibition in [1] came out at 38.3%; in experiment [2] it was 1.23%; in experiment [3] it was 2.3%; in experiment [4], 4.74%; in [5], 22.3%; in experiment [6], 0.01%. Also, the inhibition in experiment [7] is 0.15%; in experiment [8], 0.09%; in experiment [9], 0.63%; in experiment [10], -1.27%; in [11] it was 2.42%; in experiment [12], 3.29%. The inhibition was 1.62% in [13]; -0.13% in experiment [14]; -0.1% in experiment [15]; 1.29% in experiment [16]; 1.75% in [17]; -0.38% in experiment [18]. The inhibition in experiment [19] is -4.35%; in experiment [20], 4.75%.
